Data reported in the supplement of paper PMC6555819.

How the values were obtained:
Assay in all cases: PBM binding z-score (relative to random genomic background probes); higher = stronger binding; sequences stand for … in GC…GCGATTGACAGCGTAGAATGAAGG
[1] = system: PPARg:RXRa DBDmut IVT, anti-RXR (DBD mutation: RXRa K156A/R161A, NR concentration 270 nM, RXRa partner concentration 90 nM)
Procedure, shortened: (§1)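 On custom Agilent 4×180K arrays, double-stranded probes with 34-nt variable regions carried direct-repeat seeds, single-nucleotide variants, half-site ablations or random human genomic background. Ligand-free nuclear receptor dimers were applied for 1 h, and binding was read with antibodies against each partner (one per run). Binding z-scores come from regression-normalized fluorescence, with the random background probes as reference.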

[2] = system: PPARg:RXRa IVT, anti-PPARg (NR concentration 270 nM, RXRa partner concentration 90 nM)
Procedure, shortened: as §1

[3] = system: PPARg DBDmut:RXRa IVT, anti-PPARg (DBD mutation: PPARg1 K132A/R137A, NR concentration 270 nM, RXRa partner concentration 90 nM)
Procedure, shortened: as §1

[4] = system: PPARg DBDmut IVT, anti-PPARg (DBD mutation: PPARg1 K132A/R137A, NR concentration 270 nM)
Procedure, shortened: as §1

[5] = system: PPARg homodimer (NR concentration 180 nM)
Procedure, shortened: as §1

[6] = system: PXR:RXRa (NR concentration 270 nM, RXRa partner concentration 90 nM)
Procedure, shortened: as §1

[7] = system: PXR homodimer (NR concentration 270 nM)
Procedure, shortened: as §1

[8] = system: RARa:RXR (NR concentration 270 nM, RXRa partner concentration 90 nM)
Procedure, shortened: as §1

[9] = system: RARa homodimer (NR concentration 270 nM)
Procedure, shortened: as §1

[10] = system: RARb:RXRa (NR concentration 270 nM, RXRa partner concentration 90 nM)
Procedure, shortened: as §1

[11] = system: RARb homodimer (NR concentration 270 nM)
Procedure, shortened: as §1

[12] = system: RARg:RXRa (NR concentration 270 nM, RXRa partner concentration 90 nM)
Procedure, shortened: as §1

[13] = system: RARg homodimer (NR concentration 270 nM)
Procedure, shortened: as §1

[14] = system: RXRa DBDmut IVT, anti-RXR (DBD mutation: RXRa K156A/R161A, NR concentration 90 nM)
Procedure, shortened: as §1

[15] = system: RXRa homodimer (NR concentration 180 nM)
Procedure, shortened: as §1

[16] = system: THRa:RXRa (NR concentration 90 nM, RXRa partner concentration 90 nM)
Procedure, shortened: as §1

[17] = system: THRa homodimer (NR concentration 90 nM)
Procedure, shortened: as §1

[18] = system: VDR:RXRa (NR concentration 270 nM, RXRa partner concentration 90 nM)
Procedure, shortened: as §1

[19] = system: VDR homodimer (NR concentration 270 nM)
Procedure, shortened: as §1

Sequence	PBM binding z-score [1]	PBM binding z-score [2]	PBM binding z-score [3]	PBM binding z-score [4]	PBM binding z-score [5]	PBM binding z-score [6]	PBM binding z-score [7]	PBM binding z-score [8]	PBM binding z-score [9]	PBM binding z-score [10]	PBM binding z-score [11]	PBM binding z-score [12]	PBM binding z-score [13]	PBM binding z-score [14]	PBM binding z-score [15]	PBM binding z-score [16]	PBM binding z-score [17]	PBM binding z-score [18]	PBM binding z-score [19]
CCTAGTTGGTCAGGAGATCACACACCGGATATGA	0.463	0.766	0.576	0.266	1.26	0.215	0.728	0.415	1.34	0.518	0.781	0.628	1.01	0.108	0.347	-0.184	0.385	0.242	0.435
ATATGTAGGTTACATCCGGTTCATTCAGGCTATG	7.75	7.32	3.76	2.01	1.08	3.66	5.68	1.55	0.415	1.22	1	1.42	1.13	1.95	1.54	2.03	0.768	4.76	4.45
TAGCCTAGGTCAGATCGTGCCAGTATACGCTATA	0.562	1.66	0.149	-0.175	-0.159	0.82	-0.569	1.23	-0.542	3.18	2.22	2.83	3.28	-0.193	1.33	2.46	0.0586	0.516	-0.325
CCTAGCAGGCCAGGGTCAGTCAAGCATTTCGCTT	-0.0042	0.156	-1.41	-1.98	0.086	1.04	-0.793	1.69	-0.695	2.09	2.16	2.07	1.85	-0.296	1.65	1.75	0.116	0.634	0.172
ATCCAAAGGTCGAAGGTGAGTATACCCACCCGAA	0.6	2.51	0.413	0.999	2.58	3.26	0.0246	4.54	0.353	3.97	2.66	4.58	4.35	0.893	5.48	2.32	-0.204	3.15	0.849
GCGACTGGGGCATCTGCAGGTTACCATAACTTAA	3.92	2.96	-0.0823	-0.117	0.207	0.314	-0.507	0.637	-1.22	0.859	1.06	1.21	0.411	-0.0161	0.555	1.14	-0.146	-0.144	-0.456
CGAACTAGGTCATCCAGGACAGCGAATACATTGA	8.26	8.15	1.97	1.48	1.78	1.78	1.09	2.33	-0.0811	3.81	3	3.97	4.81	2.19	2.73	3.84	2.24	4.63	1.93
CCGACCGGGGCAAGGTTACCATAACGCACAGCCA	0.434	0.22	-0.24	-0.801	0.684	0.376	-0.0438	1.28	0.236	1.97	1.54	1.65	1.73	-0.596	1.39	1.64	0.837	0.334	0.12
GCAACGAGGGCAAAGTTGATAGCATCTGTCGACG	2.74	3.19	0.065	-0.728	0.234	1.18	-0.438	1.53	-0.122	2.34	0.991	1.89	1.57	2.62	1.81	1.19	-0.191		1.21
CCTACGGGGCCAAAAAGGTCATTGATGCCGATAA	0.493	1.52	-1.13	-0.859	2.87	5.34	9.18	5.07	0.847	4.26	4.54	5.07	4.8	1.23	5.09	3.44	0.423	5.88	3.98
TCATATAGGTAACACAGGTGAAAGTCGGCATCTA	4.65	4.09	0.968	1.6	1.38	1.15	0.735	1.5	1.19	1	1.12	1.13	0.999	1.73	1.55	1.36	0.518	1.49	0.493
TGAATGAGGTTCAAGATCAGGGAACGTGGCGTCG	-0.641	0.696	0.378	0.169	-0.0825	0.583	-0.309	0.775	0.0432	1.17	0.237	1.24	0.706	2.14	1.66	0.882	-0.612	1.56	1.64
ATCTCTAGGTAAGACTCAGTTCAGTGACGAACGC	2.2	1.36	0.803	0.863	0.854	1.11	2.01	0.642	1.18	0.528	0.735	0.464	0.443	0.676	0.364	0.824	0.878	0.924	1.74
CAAACTAGGTCGAAGGTCAAAGTCGAGCCAACCA	6.36	7.65	2.75	1.51	3.56	4.98	1.03	6.95	1.29	4.16	3.79	5.7	4.29	1.85	6.86	3.5	0.693		1.71
CGTCCAAGGTCAAGGTCAGAGAAAGAGACTCGAA	4.02	4.66	0.309	-0.449	3.52	4.81	1.27	5.48	2.01	5.62	4.83	6.78	7.97	3.66	6.72	4.16	3.41	4.57	3.04
